Experimental data as given in the supplement of paper PMC10849652.
The full data set covers some 7,900 targets. This sample favours those with a hit. About 0.6% of all pairs of compound and target were hits.

Legend:
Test in all cases: log2 fold change, soluble protein after heating vs DMSO (PISA); higher = thermal stabilisation; K562 cells, 10 uM, 30 min; active = over 0.2 and 3.5 SD of the protein, either way, in both replicates (recomputed)
[1] = compound: COC1=CC=C(C=C1)CN2C=CC3=C2C=C(C=C3)C(=O)NO
In short: (§1)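 Aliquots of K562 cells (2×10^6 cells/mL) treated with 10 μM compound for 30 min were heated for 3 min over 48°C-58°C. After pooling and extraction in PBS with 0.5% NP-40 at 4°C, soluble protein from a 21,000xg, 90 min spin was quantified by TMTpro 16plex LC-MS/MS with channel sums equalised. Thermal stability is expressed against control samples, from duplicates, as a log2 fold change.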

filanesib = compound: CON(C)C(=O)N1N=C(c2cc(F)ccc2F)S[C@@]1(CCCN)c1ccccc1 [filanesib]
In short: as §1

zotarolimus = compound: CO[C@H]1C[C@@H]2CC[C@@H](C)[C@@](O)(O2)C(=O)C(=O)N2CCCC[C@H]2C(=O)O[C@H]([C@H](C)C[C@@H]2CC[C@H](n3cnnn3)[C@H](OC)C2)CC(=O)[C@H](C)/C=C(\C)[C@@H](O)[C@@H](OC)C(=O)[C@H](C)C[C@H](C)/C=C/C=C/C=C/1C [zotarolimus]
In short: as §1

idasanutlin = compound: COc1cc(C(=O)O)ccc1NC(=O)[C@@H]1N[C@@H](CC(C)(C)C)[C@](C#N)(c2ccc(Cl)cc2F)[C@H]1c1cccc(Cl)c1F [idasanutlin]
In short: as §1

alisertib = compound: COc1cc(Nc2ncc3c(n2)-c2ccc(Cl)cc2C(c2c(F)cccc2OC)=NC3)ccc1C(=O)O [alisertib]
In short: as §1

[2] = compound: COc1cc2nc(-c3cc(F)ccc3O)nc(N[C@@H]3CNC[C@H]3C(C)(C)O)c2cc1OC
In short: as §1

gefitinib = compound: COc1cc2ncnc(Nc3ccc(F)c(Cl)c3)c2cc1OCCCN1CCOCC1 [gefitinib]
In short: as §1

[3] = compound: COc1cccc2cc(-c3nc([C@H]4CC[C@H](C(=O)O)CC4)n4ncnc(N)c34)[nH]c12
In short: as §1

lapatinib = compound: CS(=O)(=O)CCNCc1ccc(-c2ccc3ncnc(Nc4ccc(OCc5cccc(F)c5)c(Cl)c4)c3c2)o1 [lapatinib]
In short: as §1

pictilisib = compound: CS(=O)(=O)N1CCN(Cc2cc3nc(-c4cccc5[nH]ncc45)nc(N4CCOCC4)c3s2)CC1 [pictilisib]
In short: as §1

Measured: log2 fold change

GSTO1 (UniProt P78417)
Chain of UniProt P78417 (P78417 whole entry, looked up): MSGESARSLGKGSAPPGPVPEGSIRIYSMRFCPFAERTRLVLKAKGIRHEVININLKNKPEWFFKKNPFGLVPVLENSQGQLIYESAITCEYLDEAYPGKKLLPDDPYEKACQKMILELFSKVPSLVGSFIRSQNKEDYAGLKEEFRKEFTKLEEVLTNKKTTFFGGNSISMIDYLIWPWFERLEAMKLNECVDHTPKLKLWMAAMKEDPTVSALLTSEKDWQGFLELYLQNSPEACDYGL
inactive: [1] -0.015 | filanesib -0.031 | zotarolimus -0.017 | idasanutlin -0.037 | alisertib -0.063 | [2] -0.048 | gefitinib -0.001 | [3] 0.021 | lapatinib 0.02 | pictilisib -0.033

GALNT1 (UniProt Q10472)
inactive: [1] 0.224 | filanesib 0.058 | zotarolimus 0.005 | idasanutlin -0.033 | alisertib 0.047 | [2] 0.044 | gefitinib 0.066 | [3] 0.034 | lapatinib 0 | pictilisib 0.023

HIST2H2BF isoform 2 (UniProt Q5QNW6)
inactive: [1] 0.062 | filanesib 0.248 | zotarolimus -0.163 | idasanutlin 0.437 | alisertib 0.081 | [2] -0.112 | gefitinib 0.053 | [3] -0.314 | lapatinib 0.047 | pictilisib -0.137

GLA (UniProt P06280)
Chain of UniProt P06280 (P06280 whole entry, looked up): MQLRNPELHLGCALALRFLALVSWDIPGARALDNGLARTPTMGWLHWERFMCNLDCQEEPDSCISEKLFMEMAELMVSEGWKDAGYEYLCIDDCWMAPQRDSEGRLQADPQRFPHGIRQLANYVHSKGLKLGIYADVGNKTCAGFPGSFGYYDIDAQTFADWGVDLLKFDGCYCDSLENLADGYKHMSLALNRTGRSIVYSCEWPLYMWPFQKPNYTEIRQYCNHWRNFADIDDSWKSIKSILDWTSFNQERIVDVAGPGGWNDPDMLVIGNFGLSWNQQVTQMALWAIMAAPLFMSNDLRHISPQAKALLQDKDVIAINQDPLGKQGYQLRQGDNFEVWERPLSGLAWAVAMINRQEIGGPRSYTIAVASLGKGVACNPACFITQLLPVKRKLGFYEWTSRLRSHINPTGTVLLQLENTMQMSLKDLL
inactive: [1] 0.033 | filanesib -0.048 | zotarolimus -0.003 | idasanutlin 0.06 | alisertib -0.089 | [2] 0.018 | gefitinib -0.011 | [3] 0.01 | lapatinib -0.026 | pictilisib -0.06

GGT7 (UniProt Q9UJ14)
inactive: [1] 0.044 | filanesib 0.081 | zotarolimus -0.03 | idasanutlin -0.039 | alisertib -0.07 | [2] -0.098 | gefitinib 0.055 | [3] 0.05 | lapatinib -0.062 | pictilisib 0.143

GATA1 (UniProt P15976)
inactive: [1] -0.023 | filanesib 0.001 | zotarolimus -0.05 | idasanutlin -0.034 | alisertib 0.02 | [2] 0.07 | gefitinib 0.014 | [3] -0.087 | lapatinib 0.008 | pictilisib -0.021

FDPS (UniProt P14324)
Chain of UniProt P14324 (P14324 whole entry, looked up): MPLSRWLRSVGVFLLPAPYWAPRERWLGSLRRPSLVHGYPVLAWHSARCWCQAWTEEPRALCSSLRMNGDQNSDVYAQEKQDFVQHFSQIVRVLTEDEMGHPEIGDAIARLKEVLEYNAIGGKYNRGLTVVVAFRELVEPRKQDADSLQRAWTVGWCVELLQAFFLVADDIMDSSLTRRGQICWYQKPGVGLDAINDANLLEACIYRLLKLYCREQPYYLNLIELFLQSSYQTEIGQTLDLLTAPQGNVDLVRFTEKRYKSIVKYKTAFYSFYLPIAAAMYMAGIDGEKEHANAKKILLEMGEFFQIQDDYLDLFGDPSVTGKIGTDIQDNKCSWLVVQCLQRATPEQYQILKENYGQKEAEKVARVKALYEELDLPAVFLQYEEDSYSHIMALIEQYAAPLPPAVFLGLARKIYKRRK
inactive: [1] 0.048 | filanesib -0.246 | zotarolimus 0.019 | idasanutlin -0.063 | alisertib 0.066 | [2] 0.118 | gefitinib -0.047 | [3] 0.009 | lapatinib -0.018 | pictilisib -0.076

IFITM3 (UniProt Q01628)
inactive: [1] 0.055 | filanesib 0.008 | zotarolimus 0.007 | idasanutlin 0.07 | alisertib -0.121 | [2] -0.017 | gefitinib 0.09 | [3] 0.089 | lapatinib 0.004

HOMER1 (UniProt Q86YM7)
Chain of UniProt Q86YM7 (Q86YM7 whole entry, looked up): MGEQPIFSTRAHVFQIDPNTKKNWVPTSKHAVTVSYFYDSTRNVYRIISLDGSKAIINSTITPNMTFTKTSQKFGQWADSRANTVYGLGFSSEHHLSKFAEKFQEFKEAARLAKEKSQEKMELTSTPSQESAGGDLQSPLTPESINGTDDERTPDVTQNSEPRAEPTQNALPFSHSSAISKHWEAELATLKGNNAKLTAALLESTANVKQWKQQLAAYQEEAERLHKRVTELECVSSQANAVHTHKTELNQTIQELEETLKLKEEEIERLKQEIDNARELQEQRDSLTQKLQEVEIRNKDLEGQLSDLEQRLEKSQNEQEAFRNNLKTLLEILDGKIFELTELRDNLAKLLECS
inactive: [1] 0.168 | filanesib 0.051 | zotarolimus 0.043 | idasanutlin 0.011 | alisertib -0.083 | [2] -0.023 | gefitinib 0.086 | [3] -0.042 | lapatinib 0.073 | pictilisib -0.001

GSTP1 (UniProt P09211)
inactive: [1] -0.033 | filanesib -0.038 | zotarolimus 0.004 | idasanutlin -0.033 | alisertib -0.003 | [2] -0.003 | gefitinib 0.021 | [3] 0.069 | lapatinib -0.032 | pictilisib 0.035

IGF2BP2 (UniProt Q9Y6M1)
inactive: [1] -0.111 | filanesib 0.301 | zotarolimus 0.104 | idasanutlin 0.136 | alisertib -0.103 | [2] -0.105 | gefitinib 0.007 | [3] -0.113 | lapatinib 0.046 | pictilisib -0.043

FBXO3 (UniProt Q9UK99)
inactive: [1] 0.011 | filanesib -0.053 | zotarolimus -0.022 | idasanutlin 0.032 | alisertib -0.071 | [2] -0.013 | gefitinib 0.011 | [3] 0.025 | lapatinib 0.028 | pictilisib -0.023

FCHO1 (UniProt O14526)
inactive: [1] 0.061 | filanesib 0.055 | zotarolimus 0.068 | idasanutlin 0.072 | alisertib -0.055 | [2] 0.256 | gefitinib 0.046 | [3] 0.022 | lapatinib -0.105

HMGN2 (UniProt P05204)
inactive: [1] 0.01 | filanesib -0.043 | zotarolimus -0.048 | idasanutlin 0.041 | alisertib -0.028 | [2] 0.073 | gefitinib 0.046 | [3] 0.09 | lapatinib -0.051 | pictilisib -0.264

GDE1 (UniProt Q9NZC3)
inactive: [1] 0.046 | filanesib -0.102 | zotarolimus 0.043 | idasanutlin -0.064 | alisertib -0.176 | [2] 0.012 | gefitinib 0.008 | [3] 0.01 | lapatinib -0.011

HSPA8 (UniProt P11142)
inactive: [1] -0.008 | filanesib -0.035 | zotarolimus 0.005 | idasanutlin 0.018 | alisertib -0.036 | [2] -0.004 | gefitinib 0.018 | [3] -0.012 | lapatinib -0.018 | pictilisib -0.039

FDXR isoform 7 (UniProt P22570)
Chain of UniProt P22570 (P22570 whole entry, looked up): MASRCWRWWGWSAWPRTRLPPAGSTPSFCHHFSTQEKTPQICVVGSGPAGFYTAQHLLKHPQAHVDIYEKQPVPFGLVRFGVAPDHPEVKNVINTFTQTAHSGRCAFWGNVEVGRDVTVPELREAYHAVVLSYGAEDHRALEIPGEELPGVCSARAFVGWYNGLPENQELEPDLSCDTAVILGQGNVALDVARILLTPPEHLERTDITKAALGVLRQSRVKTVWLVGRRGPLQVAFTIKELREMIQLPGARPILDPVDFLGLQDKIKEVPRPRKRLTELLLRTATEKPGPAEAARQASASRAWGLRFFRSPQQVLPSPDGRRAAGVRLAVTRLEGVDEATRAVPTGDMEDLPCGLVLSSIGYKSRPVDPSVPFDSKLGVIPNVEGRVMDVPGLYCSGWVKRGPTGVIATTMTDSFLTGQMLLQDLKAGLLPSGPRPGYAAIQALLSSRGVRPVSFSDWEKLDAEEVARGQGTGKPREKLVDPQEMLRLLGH
inactive: [1] -0.005 | filanesib -0.122 | zotarolimus 0.021 | idasanutlin -0.179 | alisertib -0.019 | [2] 0.06 | gefitinib 0.048 | [3] 0.074 | lapatinib -0.057 | pictilisib 0.201

FERMT3 (UniProt Q86UX7)
Chain of UniProt Q86UX7 (Q86UX7 whole entry, looked up): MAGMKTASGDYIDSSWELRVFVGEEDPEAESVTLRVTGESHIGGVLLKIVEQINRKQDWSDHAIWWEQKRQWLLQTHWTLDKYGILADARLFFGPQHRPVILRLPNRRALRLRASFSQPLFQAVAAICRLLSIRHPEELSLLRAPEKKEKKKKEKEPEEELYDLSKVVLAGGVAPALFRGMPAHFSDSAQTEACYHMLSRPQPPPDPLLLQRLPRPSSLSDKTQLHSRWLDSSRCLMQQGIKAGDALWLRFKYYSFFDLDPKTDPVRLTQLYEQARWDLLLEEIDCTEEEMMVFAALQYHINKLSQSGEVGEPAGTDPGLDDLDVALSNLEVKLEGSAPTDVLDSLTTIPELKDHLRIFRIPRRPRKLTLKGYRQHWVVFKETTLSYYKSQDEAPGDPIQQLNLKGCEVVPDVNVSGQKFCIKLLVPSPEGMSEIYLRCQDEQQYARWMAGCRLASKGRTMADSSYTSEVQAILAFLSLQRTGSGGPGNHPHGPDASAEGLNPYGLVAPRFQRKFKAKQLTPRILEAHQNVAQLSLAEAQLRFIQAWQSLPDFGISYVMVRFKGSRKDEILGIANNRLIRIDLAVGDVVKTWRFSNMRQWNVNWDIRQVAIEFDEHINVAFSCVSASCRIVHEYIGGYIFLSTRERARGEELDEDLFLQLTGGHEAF
inactive: [1] 0.046 | filanesib -0.037 | zotarolimus 0.033 | idasanutlin -0.068 | alisertib -0.104 | [2] 0 | gefitinib -0.007 | [3] 0.001 | lapatinib -0.006 | pictilisib 0.009

IFRD1 (UniProt O00458)
Chain of UniProt O00458 (O00458 whole entry, looked up): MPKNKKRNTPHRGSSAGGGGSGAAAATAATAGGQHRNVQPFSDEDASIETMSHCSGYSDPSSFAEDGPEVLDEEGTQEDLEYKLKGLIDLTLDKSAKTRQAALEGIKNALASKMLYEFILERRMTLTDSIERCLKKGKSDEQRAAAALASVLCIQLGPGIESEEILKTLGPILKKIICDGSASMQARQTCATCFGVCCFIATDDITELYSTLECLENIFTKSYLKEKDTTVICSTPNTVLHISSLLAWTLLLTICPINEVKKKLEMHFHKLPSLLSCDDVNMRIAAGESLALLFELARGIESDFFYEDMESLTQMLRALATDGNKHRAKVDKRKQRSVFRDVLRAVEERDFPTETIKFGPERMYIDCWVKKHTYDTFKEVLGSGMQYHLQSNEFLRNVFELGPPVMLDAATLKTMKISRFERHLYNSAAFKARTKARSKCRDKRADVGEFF
inactive: [1] -0.07 | filanesib -0.017 | zotarolimus 0.071 | idasanutlin -0.042 | alisertib -0.008 | [2] -0.25 | gefitinib 0.199 | [3] 0.253 | lapatinib 0.069 | pictilisib 0.214

GOLGB1 isoform 2 (UniProt Q14789)
inactive: [1] -0.16 | zotarolimus -0.04 | idasanutlin 0.066 | alisertib -0.069 | [2] 0.072 | gefitinib -0.02 | [3] -0.051 | lapatinib 0.046 | pictilisib 0.066
active: filanesib 0.337

IGF2 isoform 3 (UniProt P01344)
inactive: [1] 0.041

H1FX (UniProt Q92522)
Chain of UniProt Q92522 (Q92522 whole entry, looked up): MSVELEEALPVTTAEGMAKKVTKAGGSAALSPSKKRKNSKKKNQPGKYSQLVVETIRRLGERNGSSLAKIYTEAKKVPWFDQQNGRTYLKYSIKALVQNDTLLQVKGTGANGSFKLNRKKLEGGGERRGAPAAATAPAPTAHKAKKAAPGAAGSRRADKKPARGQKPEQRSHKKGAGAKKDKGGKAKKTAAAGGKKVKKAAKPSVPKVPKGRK
inactive: [1] -0.116 | filanesib 0.112 | zotarolimus 0.049 | idasanutlin 0.161 | alisertib -0.147 | [2] 0.033 | gefitinib -0.044 | [3] -0.24 | lapatinib 0.133 | pictilisib -0.134

GLS (UniProt O94925)
Chain of UniProt O94925 (O94925 whole entry, looked up): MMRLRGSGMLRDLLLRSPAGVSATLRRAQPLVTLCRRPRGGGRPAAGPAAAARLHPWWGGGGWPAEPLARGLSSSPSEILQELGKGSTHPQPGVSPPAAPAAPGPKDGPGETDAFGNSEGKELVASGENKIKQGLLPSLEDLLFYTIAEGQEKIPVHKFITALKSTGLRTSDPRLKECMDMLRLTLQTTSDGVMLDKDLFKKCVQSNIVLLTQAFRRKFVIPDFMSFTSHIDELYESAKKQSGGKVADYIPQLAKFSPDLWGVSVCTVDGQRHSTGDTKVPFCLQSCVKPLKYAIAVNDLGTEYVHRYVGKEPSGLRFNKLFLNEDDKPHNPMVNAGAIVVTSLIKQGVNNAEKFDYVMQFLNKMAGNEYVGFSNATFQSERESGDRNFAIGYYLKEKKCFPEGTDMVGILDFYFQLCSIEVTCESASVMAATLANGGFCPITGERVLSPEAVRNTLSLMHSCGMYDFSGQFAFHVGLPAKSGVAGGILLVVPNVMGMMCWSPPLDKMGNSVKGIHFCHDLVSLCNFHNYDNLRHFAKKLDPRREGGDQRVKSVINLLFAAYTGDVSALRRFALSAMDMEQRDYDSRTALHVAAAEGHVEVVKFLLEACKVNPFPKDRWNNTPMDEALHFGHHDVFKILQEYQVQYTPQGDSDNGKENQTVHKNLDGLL
inactive: [1] 0.009 | filanesib 0.029 | zotarolimus 0.027 | idasanutlin -0.192 | alisertib 0.143 | [2] 0.22 | gefitinib 0.033 | [3] -0.009 | lapatinib -0.052 | pictilisib 0.049

GGA2 (UniProt Q9UJY4)
inactive: [1] 0.012 | filanesib -0.09 | zotarolimus 0.069 | idasanutlin -0.017 | alisertib -0.067 | [2] 0.181 | gefitinib -0.004 | [3] 0.112 | lapatinib -0.027

GBA2 (UniProt Q9HCG7)
inactive: [1] -0.064 | filanesib 0.117 | zotarolimus 0.087 | idasanutlin -0.042 | alisertib 0.067 | [2] 0.049 | gefitinib 0.084 | [3] -0.062 | lapatinib 0.011

FDFT1 (UniProt P37268)
inactive: [1] 0.123 | zotarolimus 0.014 | idasanutlin 0.013 | alisertib 0.008 | [2] -0.052 | gefitinib -0.01 | [3] 0.042 | lapatinib -0.023 | pictilisib 0
active: filanesib 0.401

HDAC2 (UniProt Q92769)
Chain of UniProt Q92769 (Q92769 whole entry, looked up): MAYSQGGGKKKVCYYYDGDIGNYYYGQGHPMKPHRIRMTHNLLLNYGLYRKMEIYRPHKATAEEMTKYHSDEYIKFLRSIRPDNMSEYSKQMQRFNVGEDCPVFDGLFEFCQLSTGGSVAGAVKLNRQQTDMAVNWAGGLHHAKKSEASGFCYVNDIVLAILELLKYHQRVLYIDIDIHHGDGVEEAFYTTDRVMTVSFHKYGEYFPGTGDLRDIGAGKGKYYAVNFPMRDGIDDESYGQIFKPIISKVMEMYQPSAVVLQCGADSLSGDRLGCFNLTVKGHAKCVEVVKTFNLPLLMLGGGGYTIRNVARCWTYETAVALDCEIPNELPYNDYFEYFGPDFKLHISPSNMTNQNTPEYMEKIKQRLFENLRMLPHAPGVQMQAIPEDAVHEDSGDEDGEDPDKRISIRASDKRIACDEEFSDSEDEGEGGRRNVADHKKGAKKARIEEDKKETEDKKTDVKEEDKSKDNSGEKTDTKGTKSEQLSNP
inactive: [1] -0.144 | filanesib 0.029 | zotarolimus 0.008 | idasanutlin 0.008 | alisertib -0.041 | [2] 0 | gefitinib 0.007 | [3] 0.017 | lapatinib 0.063 | pictilisib 0.024

GNG5 (UniProt P63218)
inactive: [1] 0.082 | filanesib 0.086 | zotarolimus -0.016 | idasanutlin 0.065 | alisertib -0.146 | [2] -0.022 | gefitinib 0.224 | [3] 0.079 | lapatinib -0.006 | pictilisib -0.087

GSR (UniProt P00390)
Chain of UniProt P00390 (P00390 whole entry, looked up): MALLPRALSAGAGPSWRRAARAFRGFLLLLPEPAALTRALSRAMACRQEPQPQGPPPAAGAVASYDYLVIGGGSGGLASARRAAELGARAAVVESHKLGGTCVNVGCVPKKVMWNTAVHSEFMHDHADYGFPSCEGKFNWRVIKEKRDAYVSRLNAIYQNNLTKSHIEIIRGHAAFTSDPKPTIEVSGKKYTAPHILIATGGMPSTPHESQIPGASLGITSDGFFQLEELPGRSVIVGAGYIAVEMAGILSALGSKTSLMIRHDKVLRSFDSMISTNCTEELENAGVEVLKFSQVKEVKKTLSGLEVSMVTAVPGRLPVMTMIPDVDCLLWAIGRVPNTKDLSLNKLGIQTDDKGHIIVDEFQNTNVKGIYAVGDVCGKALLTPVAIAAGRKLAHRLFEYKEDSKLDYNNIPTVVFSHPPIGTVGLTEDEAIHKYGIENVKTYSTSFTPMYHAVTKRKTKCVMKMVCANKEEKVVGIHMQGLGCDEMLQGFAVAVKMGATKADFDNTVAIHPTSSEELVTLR
inactive: [1] 0.023 | filanesib -0.065 | zotarolimus -0.039 | idasanutlin -0.049 | alisertib -0.032 | [2] 0.015 | gefitinib -0.016 | [3] 0.043 | lapatinib -0.057 | pictilisib 0.036

GTF2B (UniProt Q00403)
inactive: [1] 0.046 | filanesib -0.018 | zotarolimus 0.054 | idasanutlin -0.085 | alisertib -0.037 | [2] -0.001 | gefitinib 0.02 | [3] -0.006 | lapatinib -0.047 | pictilisib -0.025

GUK1 isoform 2 (UniProt Q16774)
inactive: [1] 0.215 | filanesib -0.005 | zotarolimus 0.022 | idasanutlin -0.04 | alisertib -0.048 | [2] 0.155 | gefitinib -0.05 | [3] -0.019 | lapatinib -0.001 | pictilisib 0.017
